Inconclusive results are not listed. Activity calls are given as the source filed them. Unless noted, the call rests on the fitted dose curve; in most records, active means well fitted curve in the direction sought with a large enough effect in the repeat runs; inconclusive means weak or mixed curves; inactive means no such curve, though single readings can be large; an effect the other way counts as inactive or inconclusive.
How the values were obtained:
[1] = molecular target: Aryl hydrocarbon receptor (Homo sapiens) (UniProt P35869); test: qHTS assay to identify small molecule that activate the aryl hydrocarbon receptor (AhR) signaling pathway (AID 743085);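 further: HG2L7.5c1 human HepG2 liver cells with stably integrated DRE-driven firefly reporter; series mostly up to about 70 µM; nearly all actives have a fitted effect of over 15% in size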
How it was run: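 Compounds were tested in HepG2 hepatocellular carcinoma cells harbouring a stably integrated luciferase gene under control of 20 DREs. Increased reporter signal after 24 h treatment at 37C was taken as AhR activation.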

[2] = qHTS assay to identify small molecule antagonists of the peroxisome proliferator-activated receptor gamma (PPARg) signaling pathway - cell viability counter screen (AID 743194); details: Potency: co-treated with 50 nM rosiglitazone; further: nearly all actives have a fitted effect of over 55% in size
How it was run: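 Cytotoxicity counter screen in PPARg-bla HEK293H cells, same wells as reporter assay. Compounds plus 50 nM rosiglitazone (final) for 17 h at 37 C, then viability read by CellTiter-Glo luminescence.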

[3] = qHTS assay for small molecule agonists of the antioxidant response element (ARE) signaling pathway - cell viability counter screen (AID 743203; calls by dose curve; further: nearly all actives have a fitted effect of over 55% in size)
How it was run: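 ARE-bla HepG2 cells were plated, rested 5 h at 37C/5% CO2, then exposed to compounds in DMSO for 16 h. Viability was read as CellTiter-Glo luminescence after 30 min at room temperature, in the same wells as the ARE screen.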

[4] = qHTS assay for small molecule activators of the heat shock response signaling pathway - cell viability counter screen (AID 743209); further: nearly all actives have a fitted effect of over 50% in size
How it was run: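 HSE-bla HeLa cells plated overnight, then exposed to Tox21 compounds (23 nL in DMSO) for 5 h at 37 C. After the bla reporter read, CellTiter-Glo was added in the same wells and luminescence read after 30 min at room temperature.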

[5] = qHTS assay for small molecule activators of the heat shock response signaling pathway (AID 743210; active means well fitted activation curve with a large enough effect in the signal ratio in the repeat runs, with a control signal flat, not every such curve was filed as active; the % refers to the signal ratio; further: series mostly up to about 63 µM)
How it was run: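 HSE-bla HeLa cells (beta-lactamase reporter under heat shock response elements), plated overnight, then exposed to compounds 5 h at 37 C; LiveBLAzer B/G FRET substrate added, 2.5 h at room temperature, fluorescence intensity read.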

[6] = qHTS assay to identify small molecule antagonists of the peroxisome proliferator-activated receptor delta (PPARd) signaling pathway - cell viability counter screen (AID 743213); further: nearly all actives have a fitted effect of over 50% in size
How it was run: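 HEK293H cells with the PPARd UAS-bla reporter, co-treated 17 h at 37 C with compounds and L165041 (300 nM final), were lysed with CellTiter-Glo. Luminescence indicated viable cell content.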

[7] = molecular target: Bile acid receptor (Homo sapiens) (UniProt Q96RI1); test: qHTS assay to identify small molecule antagonists of the farnesoid-X-receptor (FXR) signaling pathway (AID 743217; active means well fitted inhibition curve with a large enough effect in the signal ratio in the repeat runs, not every such curve was filed as active; the % refers to the signal ratio)
How it was run: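 FXR-UAS-bla HEK 293T cells (beta-lactamase reporter) given compound plus chenodeoxycholic acid (50 uM final), 16 h at 37C. LiveBLAzer B/G FRET substrate added for 2 h at room temperature; fluorescence read.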

[8] = qHTS assay to identify small molecule agonists of the farnesoid-X-receptor (FXR) signaling pathway - cell viability counter screen (AID 743218); further: nearly all actives have a fitted effect of over 45% in size
How it was run: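 FXR-UAS-bla HEK 293T cells exposed to compounds for 16 h at 37C. Cytotoxicity read in the same wells by CellTiter-Glo luminescence after 30 min at room temperature, following the beta-lactamase FRET read.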

[9] = molecular target: Bile acid receptor (Homo sapiens) (UniProt Q96RI1); test: qHTS assay to identify small molecule agonists of the farnesoid-X-receptor (FXR) signaling pathway (AID 743220; active means well fitted activation curve with a large enough effect in the signal ratio in the repeat runs, not every such curve was filed as active; the % refers to the signal ratio)
How it was run: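 Beta-lactamase reporter under UAS control in GeneBLAzer FXR HEK 293T cells (5000/well) measured with LiveBLAzer FRET substrate after 2 h at room temperature. Compound exposure lasted 16 h at 37C.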

[10] = qHTS assay to identify small molecule antagonists of the farnesoid-X-receptor (FXR) signaling pathway - cell viability counter screen (AID 743221; active means well fitted cell-killing curve with a large enough effect in the repeat runs, not every such curve was filed as active; further: nearly all actives have a fitted effect of over 50% in size)
How it was run: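 Multiplexed counter screen: viability of FXR-bla HEK 293T cells under agonist stimulation by chenodeoxycholic acid (50 uM, final) and test compound for 16 h at 37 C, measured by CellTiter-Glo luminescence in the reporter wells.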

[11] = molecular target: Vitamin D3 receptor (Homo sapiens) (UniProt P11473); test: qHTS assay to identify small molecule agonists of the vitamin D receptor (VDR) signaling pathway (AID 743222; calls by dose curve)
How it was run: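 VDR-bla cells plated 4 h at 37 C, then exposed to compounds for 16 h at 37 C. Beta-lactamase reporter activity measured by fluorescence after 2 h room-temperature loading with LiveBLAzer B/G FRET substrate.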

[12] = qHTS assay to identify aromatase inhibitors - cell viability counter screen (AID 743084);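 further: cells stimulated with testosterone during compound exposure; nearly all actives have a fitted effect of over 55% in size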
[13] = molecular target: Peroxisome proliferator-activated receptor gamma (Homo sapiens) (UniProt P37231); test: qHTS assay to identify small molecule agonists of the peroxisome proliferator-activated receptor gamma (PPARg) signaling pathway (AID 743094; active means well fitted activation curve with a large enough effect in the signal ratio in the repeat runs, not every such curve was filed as active; the % refers to the signal ratio)
How it was run: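 GeneBLAzer PPARg UAS-bla HEK293H cells were plated, rested 5 h, then exposed to compounds for 17 h at 37C. Beta-lactamase activity was read by LiveBLAzer B/G FRET substrate fluorescence after 1 h at room temperature.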

[14] = molecular target: Peroxisome proliferator-activated receptor gamma (Homo sapiens) (UniProt P37231); test: qHTS assay to identify small molecule antagonists of the peroxisome proliferator-activated receptor gamma (PPARg) signaling pathway (AID 743191; calls by dose curve; further: series mostly up to about 63 µM; nearly all actives have a fitted effect of over 30% in size)
How it was run: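 GeneBLAzer PPARg UAS-bla HEK293H cells, 5 h post-plating, exposed to compounds 17 h at 37C. LiveBLAzer B/G FRET substrate added for 1 h at room temperature; beta-lactamase reporter read by fluorescence intensity.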

[15] = qHTS assay for small molecule agonists of the antioxidant response element (ARE) signaling pathway (AID 743202; active means well fitted activation curve with a large enough effect in the signal ratio in the repeat runs, not every such curve was filed as active; the % refers to the signal ratio)
How it was run: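 ARE-bla HepG2 cells (beta-lactamase reporter under the antioxidant response element), plated 5 hours, then exposed to compounds 16 hours at 37 C. LiveBLAzer B/G FRET substrate added for 2 hours at room temperature; fluorescence intensity read.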

[16] = molecular target: Peroxisome proliferator-activated receptor delta (Homo sapiens) (UniProt Q03181); test: qHTS assay to identify small molecule agonists of the peroxisome proliferator-activated receptor delta (PPARd) signaling pathway (AID 743212; calls by dose curve)
How it was run: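 GeneBLAzer UAS-bla HEK293H cells carrying a PPARδ construct were exposed to compounds at 37 °C. Beta-lactamase activity was read by FRET fluorescence after 2 h at room temperature with LiveBLAzer B/G substrate.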

[17] = molecular target: Vitamin D3 receptor (Homo sapiens) (UniProt P11473); test: qHTS assay to identify small molecule antagonists of the vitamin D receptor (VDR) signaling pathway (AID 743223; active means well fitted inhibition curve with a large enough effect in the signal ratio in the repeat runs, not every such curve was filed as active; the % refers to the signal ratio)
How it was run: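 Cells carrying a VDR-driven beta-lactamase reporter (VDR-bla) were co-treated with compound and 3 nM final 1alpha,25-dihydroxyvitamin D3 for 16 h at 37C; reporter activity was measured as FRET substrate fluorescence after 2 h at room temperature.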

[18] = qHTS assay to identify small molecule agonists of the peroxisome proliferator-activated receptor delta (PPARd) signaling pathway - cell viability counter screen (AID 743211); further: nearly all actives have a fitted effect of over 55% in size
How it was run: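 Counter screen for cytotoxicity run in parallel with the PPARd reporter screen. Beta-lactamase reporter HEK293H cells exposed to compounds 17 h; ATP-based CellTiter-Glo luminescence quantified viability.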

[19] = qHTS assay to identify small molecule that activate the aryl hydrocarbon receptor (AhR) signaling pathway - cell viability counter screen (AID 743086);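 further: HepG2 liver cells carrying the AhR DRE luciferase reporter; series mostly up to about 70 µM; nearly all actives have a fitted effect of over 45% in size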
How it was run: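 HepG2-AhR-luc (HG2L7.5c1) cells, 4000/well, treated 24 h at 37 C with compound; viability measured as CellTiter-Fluor fluorescence after 30 min in the same wells as the luciferase read.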

Measured: Potency

Chain of Peroxisome proliferator-activated receptor delta (Homo sapiens) (Q03181 whole entry, looked up): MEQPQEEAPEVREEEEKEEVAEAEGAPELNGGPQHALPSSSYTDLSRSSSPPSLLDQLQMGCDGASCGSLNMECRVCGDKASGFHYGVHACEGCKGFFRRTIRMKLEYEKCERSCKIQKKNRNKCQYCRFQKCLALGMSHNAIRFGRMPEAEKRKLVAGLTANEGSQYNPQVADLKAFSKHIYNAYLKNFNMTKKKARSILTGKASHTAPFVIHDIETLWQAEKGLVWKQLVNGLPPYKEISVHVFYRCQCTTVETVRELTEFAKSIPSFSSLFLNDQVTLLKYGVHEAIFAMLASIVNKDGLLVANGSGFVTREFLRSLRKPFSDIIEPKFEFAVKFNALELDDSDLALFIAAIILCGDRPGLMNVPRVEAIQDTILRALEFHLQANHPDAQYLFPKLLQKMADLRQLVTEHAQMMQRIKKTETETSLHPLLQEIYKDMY
Chain of Vitamin D3 receptor (Homo sapiens) (P11473 whole entry, looked up): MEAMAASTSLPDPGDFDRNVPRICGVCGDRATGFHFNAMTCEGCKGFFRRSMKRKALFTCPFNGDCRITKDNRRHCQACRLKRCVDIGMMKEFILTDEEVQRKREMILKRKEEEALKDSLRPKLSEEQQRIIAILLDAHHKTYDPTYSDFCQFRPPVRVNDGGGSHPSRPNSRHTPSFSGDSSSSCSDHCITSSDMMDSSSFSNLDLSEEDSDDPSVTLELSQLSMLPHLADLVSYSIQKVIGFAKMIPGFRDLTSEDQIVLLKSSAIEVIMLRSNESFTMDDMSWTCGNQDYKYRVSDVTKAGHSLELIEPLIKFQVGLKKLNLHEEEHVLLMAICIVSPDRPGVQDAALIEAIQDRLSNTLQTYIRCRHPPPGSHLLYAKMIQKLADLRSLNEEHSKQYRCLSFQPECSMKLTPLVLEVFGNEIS
Chain of Peroxisome proliferator-activated receptor gamma (Homo sapiens) (P37231 whole entry, looked up): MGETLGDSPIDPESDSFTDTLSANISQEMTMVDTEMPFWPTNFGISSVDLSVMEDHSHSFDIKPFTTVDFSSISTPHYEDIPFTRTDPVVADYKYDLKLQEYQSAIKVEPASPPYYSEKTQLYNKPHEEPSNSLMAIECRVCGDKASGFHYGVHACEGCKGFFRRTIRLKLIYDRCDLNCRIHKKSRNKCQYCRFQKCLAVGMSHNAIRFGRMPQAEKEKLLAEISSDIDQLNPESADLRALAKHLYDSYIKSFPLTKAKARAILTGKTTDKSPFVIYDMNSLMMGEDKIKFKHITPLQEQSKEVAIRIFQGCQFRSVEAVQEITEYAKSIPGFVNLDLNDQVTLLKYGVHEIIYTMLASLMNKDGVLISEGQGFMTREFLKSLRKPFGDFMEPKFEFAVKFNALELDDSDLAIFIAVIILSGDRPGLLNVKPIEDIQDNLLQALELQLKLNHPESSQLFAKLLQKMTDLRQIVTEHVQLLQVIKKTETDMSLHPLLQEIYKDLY
Chain of Bile acid receptor (Homo sapiens) (Q96RI1 whole entry, looked up): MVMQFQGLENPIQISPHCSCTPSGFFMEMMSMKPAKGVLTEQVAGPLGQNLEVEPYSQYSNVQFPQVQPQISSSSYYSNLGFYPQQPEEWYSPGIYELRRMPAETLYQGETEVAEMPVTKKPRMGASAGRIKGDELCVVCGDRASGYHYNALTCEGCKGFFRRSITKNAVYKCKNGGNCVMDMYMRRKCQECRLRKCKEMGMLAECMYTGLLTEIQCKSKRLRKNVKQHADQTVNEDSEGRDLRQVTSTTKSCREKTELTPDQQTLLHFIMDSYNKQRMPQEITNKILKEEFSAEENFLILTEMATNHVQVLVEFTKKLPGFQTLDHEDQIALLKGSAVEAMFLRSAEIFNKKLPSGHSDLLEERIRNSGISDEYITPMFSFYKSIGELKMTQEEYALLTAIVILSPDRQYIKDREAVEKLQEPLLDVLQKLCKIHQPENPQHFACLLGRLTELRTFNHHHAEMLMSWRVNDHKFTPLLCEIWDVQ
Chain of Aryl hydrocarbon receptor (Homo sapiens) (P35869 whole entry, looked up): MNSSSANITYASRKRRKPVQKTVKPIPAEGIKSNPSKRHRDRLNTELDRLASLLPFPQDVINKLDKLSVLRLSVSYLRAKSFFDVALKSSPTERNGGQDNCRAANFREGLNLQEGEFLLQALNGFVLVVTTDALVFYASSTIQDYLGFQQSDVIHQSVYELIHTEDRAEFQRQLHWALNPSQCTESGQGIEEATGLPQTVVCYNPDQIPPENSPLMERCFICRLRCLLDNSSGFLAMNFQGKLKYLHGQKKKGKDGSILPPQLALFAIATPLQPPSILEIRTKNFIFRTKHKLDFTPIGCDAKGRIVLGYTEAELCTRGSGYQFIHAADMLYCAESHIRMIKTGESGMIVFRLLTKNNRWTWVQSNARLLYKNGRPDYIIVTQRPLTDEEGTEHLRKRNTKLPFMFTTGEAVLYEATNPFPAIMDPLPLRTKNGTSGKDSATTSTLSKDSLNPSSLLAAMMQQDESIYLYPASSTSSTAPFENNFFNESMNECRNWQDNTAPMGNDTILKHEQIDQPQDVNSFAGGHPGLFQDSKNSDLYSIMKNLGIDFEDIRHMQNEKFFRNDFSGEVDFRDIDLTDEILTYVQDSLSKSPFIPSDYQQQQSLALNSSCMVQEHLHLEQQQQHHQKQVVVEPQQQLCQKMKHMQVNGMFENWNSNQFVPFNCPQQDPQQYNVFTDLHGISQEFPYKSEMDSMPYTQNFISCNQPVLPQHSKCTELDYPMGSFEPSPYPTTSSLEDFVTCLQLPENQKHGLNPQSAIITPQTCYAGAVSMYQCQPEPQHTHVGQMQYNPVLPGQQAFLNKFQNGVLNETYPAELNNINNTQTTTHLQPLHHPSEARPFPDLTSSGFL

C[C@@H]1CC[C@H]2[C@@H](C)C(=O)O[C@@H]3O[C@@]4(C)CC[C@@H]1[C@]32OO4
inactive: [1] | [2] | [3] | [4] | [5] | [6] | [7] | [8] | [9] | [10] | [11]

Clc1ccc(C2(Cn3cncn3)CC(Br)CO2)c(Cl)c1 (centres undefined)
inactive: [12] | [13] | [14] | [2] | [15] | [3] | [4] | [5] | [16] | [6] | [9] | [10] | [11] | [17]

CC1CC(CC2CCC(N)C(C)C2)CCC1N (centres undefined)
inactive: [1] | [13] | [2] | [3] | [5] | [18] | [16] | [11]

CCOP(=S)(Oc1ccc([N+](=O)[O-])cc1)c1ccccc1 (centres undefined)
inactive: [12] | [19] | [2] | [3] | [4] | [18] | [16] | [6] | [10] | [11] | [17]
